Source: PubChem BioAssay (National Center for Advancing Translational Sciences (NCATS))
Rows were chosen to be rich in hits. Some 6.1% of all compounds tested hit in one or more screens of this group.
ATXN2 expr inh = reduces ATXN2 reporter expression in HEK-293 cells; Potency, µM (top dose mostly 57 µM), for the others: at the highest dose activity change, negative = inhibition, usual class: inhibitors; AID 1745845; actives 0.72% (n = 360,000); HEK-293 ATXN2-luciferase reporter, luminescence, 24 h; note: % is set by controls: 0 for no effect and ±100 for the full control effect; nearly all actives have a fitted effect of over 55% in size
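ATXN2-luciferase reporter cells (luciferase flanked by upstream and downstream ATXN2 gene portions) were treated 24 h at 37 °C with compounds at up to 57 uM. SteadyGlo luminescence gave expression; GF-AFC fluorescence gave viability.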
HepG2 tox = HepG2 cytotoxicity, counter-screen for TGF-b inhibitors | actives 0.76% (n = 410,000) | Potency, µM (highest dose often 46.1 µM), inactives show at the top dose activity change, negative = cytotoxicity, usual class: cytotoxic | HepG2 CAGA-GFP viability, ATP luminescence, 18 h
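CellTiter-Glo luminescence gave cytotoxicity after 18 hours at 37 degrees C. The cells were HepG2 CAGA-GFP in 1% FBS DMEM, stimulated with 500 pg/mL TGF-beta after compound addition. %Activity was normalised to no-cell wells (complete cell-killing) and DMSO (no toxicity), and curves were fitted and classified.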
VP16 counter = inhibits Gal4-VP16 luciferase reporter, ROR gamma counter-screen | Drosophila S2 Gal4-VP16 UAS-luciferase, luminescence, 20 h | AID 2546 | actives 3.5% (n = 310,000) | Potency, µM (highest dose often 53.6 µM), without a hit: at the top dose activity, negative = inhibition, usual class: inhibitors;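 note: Gal4-VP16 expression switched on by copper sulfate through the metallothionein promoter; % is set by controls: 0 for no effect and ±100 for the full control effect; nearly all actives have a fitted effect of over 50% in size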
RORg inh = blocks mouse ROR gamma transcriptional activity; P51450; Drosophila S2 Gal4-RORgamma UAS-luciferase reporter, 20 h; Potency, µM (titrated, usually from 53.6 µM), for the others: at the top dose activity change, negative = inhibition, actives largely listed as inhibitors; actives 5.4% (n = 310,000); AID 2551; note: % is set by controls: 0 for no effect and ±100 for the full control effect; nearly all actives have a fitted effect of over 60% in size
Target sequence (P51450 whole entry, looked up, the tested form may be a part): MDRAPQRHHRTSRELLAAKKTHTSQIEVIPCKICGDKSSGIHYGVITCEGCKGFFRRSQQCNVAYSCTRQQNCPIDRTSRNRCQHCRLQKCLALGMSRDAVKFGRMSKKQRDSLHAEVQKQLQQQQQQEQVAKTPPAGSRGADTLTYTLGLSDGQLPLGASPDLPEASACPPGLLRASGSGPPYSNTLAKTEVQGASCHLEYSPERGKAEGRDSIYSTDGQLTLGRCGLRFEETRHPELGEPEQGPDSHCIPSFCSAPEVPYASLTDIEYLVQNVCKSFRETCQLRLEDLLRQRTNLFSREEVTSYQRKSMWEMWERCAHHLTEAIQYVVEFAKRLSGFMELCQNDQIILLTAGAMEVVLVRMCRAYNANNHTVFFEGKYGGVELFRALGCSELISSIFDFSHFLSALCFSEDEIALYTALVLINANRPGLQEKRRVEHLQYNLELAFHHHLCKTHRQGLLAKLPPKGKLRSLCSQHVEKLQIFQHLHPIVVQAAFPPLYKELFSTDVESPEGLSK
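In this cell-based reporter format, copper sulfate (700 uM final) drives Gal4–ROR gamma fusion expression from a metallothionein promoter in Drosophila Schneider cells; compounds preincubated 1 hr, reporter read after 20 hr at ambient temperature.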
TGFb SMAD3 inh = TGF-b pathway inhibition; HepG2 CAGA-GFP TGF-b/SMAD3 reporter, GFP fluorescence, 18 h; TGF-beta stimulated, 500 pg/mL final; actives 1.2% (n = 410,000); Potency, µM (highest dose often 46.1 µM), for inactives: at the top dose activity, negative = inhibition, most hits filed as inhibitors; note: % is set by controls: 0 for no effect and ±100 for the full control effect; nearly all actives have a fitted effect of over 65% in size
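Cell-based qHTS in HEPG2 carrying a CAGA-GFP Smad reporter; compounds added before 500 pg/mL final TGF-beta, 18 h incubation at 37 degrees C, GFP fluorescence quantified per cell by imaging cytometry.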
ATXN viability = viability counter-screen for ATXN expression inhibitors; S2 cells (HEK-293 line with an ATXN2-luciferase reporter) viability, CellTiter-Fluor protease fluorescence, 24 h; actives 0.49% (n = 400,000); AID 651635; Potency, µM (doses to about 56.7 µM), most hits filed as cytotoxic; note: nearly all actives have a fitted effect of over 40% in size
An asterisk follows results filed as active; i = inactive; ? = inconclusive; nt = no result shown; ! = a repeat was not active. Calls come from the whole dose curve; as a rule, active = well fitted curve in the direction sought with a large enough effect; inconclusive = small, poorly fitted or top-dose-only effect, or another doubt; inactive = no such curve, though single readings can be large; an effect the other way counts as inactive or inconclusive. Potency is the fitted concentration of half-maximal effect.

SMILES	ATXN2 expr inh	HepG2 tox	VP16 counter	RORg inh	TGFb SMAD3 inh	ATXN viability
Nc1ncnc2c1ncn2[C@@H]1O[C@H](COP(=O)(O)CP(=O)(O)O)[C@@H](O)[C@H]1O	0%	-32%	nt	nt	2%	i
C[C@@H](Cc1cccc(C(F)(F)F)c1)NCCCc1ccccc1	nt	nt	-11%	22µM*	nt	nt
CCC(=NCc1ccc(F)cc1)c1c(O)n(C)c(=O)n(C)c1=O	-11%	-3%	22µM*	24%	7%	i
C[C@@H]1O[C@@H](O[C@H]2CC[C@]3(C=O)C4CC[C@]5(C)[C@@H](C6=CC(=O)OC6)CC[C@]5(O)[C@@H]4CC[C@]3(O)C2)[C@H](O)[C@H](O)[C@H]1O (some centres undefined)	nt	nt	-6%	0%	nt	nt
CCC(Oc1ccccc1OC)C(=O)Nc1ccc2c(c1)OCCO2 (centres undefined)	-17%	6%	5%	-6%	-1%	?
C=CC(=O)OCC(CO)(COC(=O)C=C)COC(=O)C=C	nt	nt	5.6µM*	4.5µM*	nt	nt
CCN1C[C@]2(OC(=O)c3ccccc3NC(C)=O)CC[C@H](OC)[C@@]34[C@H]5CC6[C@@H](OC)C[C@](O)(C(C[C@@H]23)[C@@H]14)[C@@]5(O)[C@@H]6OC	4%	nt	nt	nt	nt	nt
C[C@H]1COC2=C1C(=O)C(=O)c1c2ccc2c1CCCC2(C)C	3%	10µM*	-11%	-8%	4.5µM*	?
Cc1ccc(CNC(=O)C(=O)NCC(c2cccnc2)N2CCN(c3ccc(F)cc3)CC2)cc1 (centres undefined)	?	4%	nt	nt	7%	i
CC(O)C1C=CC=CC(=O)OC2CC3OC4C5OC5(C)C(O)CC4(COC(=O)C(O)C(C)CCO1)C2(C)C31CO1 (centres undefined)	?	4%	nt	nt	0.45µM*	?
ClC(Br)Br	nt	nt	2%	2%	nt	nt
CCn1nc(-c2ccccc2)nc2c(=O)n(C)c(=O)nc1-2	28µM*	-96%	1.3µM*	0.89µM*	0.56µM*	nt
C[C@]12CCC3C(CC[C@]4(O)CC(O)CC[C@@]34C=O)[C@]1(O)CCC2C1=CC(=O)OC1 (some centres undefined)	nt	nt	-17%	0%	nt	nt
Cc1ccc(OCCOc2cccc(C=C3C(=O)NC(=O)NC3=O)c2)c(C)c1	?	-2%	4µM*	7.9µM*	6%	?
COc1ccc(OCCn2cc(/C=C(\C#N)C(=O)NCc3ccco3)c3ccccc32)cc1	?	-28%	3.5µM*	-41%	?	i
C=C1CCN(C(CC(C)C)C(=O)Nc2ccc(OC)cc2)S(=O)(=O)c2ccccc21 (centres undefined)	nt	-17%	0%	-11%	?	nt
O=C(/C=C/c1ccc(Br)cc1)NC(=S)N1C[C@H]2C[C@H](C1)c1cccc(=O)n1C2	8%	8%	-9%	18µM*	17%	i
CCCOc1ccc(C(=O)Nc2ccc(-c3cc4ccccc4oc3=O)c(C)c2)cc1	?	-22%	nt	nt	-28%	?
Nc1cc(Cl)ccc1O	nt	nt	3%	-4%	nt	nt
O=C(NN=Cc1ccc(N(CCCl)CCCl)cc1)c1cccc([N+](=O)[O-])c1	?	-40%	nt	nt	-53%	?
O=[N+]([O-])C(Br)Br	nt	nt	11µM*	13µM*	nt	nt
O=c1[nH]c2ccccc2n1C1CCN(C(c2nnnn2Cc2ccccc2)C2CC2)CC1 (centres undefined)	?	0%	nt	nt	-40%	?
CSCCC(c1nnnn1C1CCCC1)N1CCC(n2c(=O)[nH]c3ccccc32)CC1 (centres undefined)	-9%	10%	nt	nt	1%	i
CC(=O)OC1CC[C@]2(C)C(CCC3C2CC[C@]2(C)C(C4=CC(=O)OC4)C(OC(C)=O)CC32O)C1 (some centres undefined)	nt	nt	-2%	?	nt	nt
Fc1ccccc1-c1n[nH]c(=S)n1Cc1ccccc1	nt	-32%	11µM*	7.1µM*	-8%	i
SMILES	ATXN2 expr inh	HepG2 tox	VP16 counter	RORg inh	TGFb SMAD3 inh	ATXN viability
[Hg+][c]1ccccc1	nt	0.56µM*	2.8µM*	?	0.32µM*	nt
Cc1ccc2nc(N3CCN(C)CC3)[nH]c2c1	29%	-31%	-13%	-34%	-8%	i
Cc1sc2c(c1C)C(c1ccc(Cl)cc1)=N[C@@H](CC(=O)OC(C)(C)C)c1nnc(C)n1-2	10%	nt	nt	nt	nt	nt
O=[N+]([O-])c1ccc(O)c([N+](=O)[O-])c1	6%	10%	22µM*	?	26%	i
CCC(C)(C)O	nt	nt	-3%	24%	nt	nt
COc1ccc(/C=C/C(=O)NC(=S)N2C[C@H]3C[C@H](C2)c2cccc(=O)n2C3)cc1	14%	7%	8%	-21%	8%	i
CCOC(=O)Cn1cc(C=C2C(=O)N(C)C(=O)N(C)C2=O)c2ccccc21	0%	-42%	-5%	-1%	7.1µM*	i
CC12CCC(O)CC1CCC1C2CCC2(C)C(C3=CC(=O)OC3)C(O)CC12O (centres undefined)	?	-64%	nt	nt	10µM*	?
CS(=O)(=O)c1ccc(C2=C(CNC(=O)c3ccc([N+](=O)[O-])cc3)[C@H]3CC[C@@H](C2)N3Cc2ccccc2)cc1	-2%	-27%	nt	nt	-2%	i
CSCCC(c1nnnn1Cc1ccccc1)N1CCC(n2c(=O)[nH]c3ccccc32)CC1 (centres undefined)	?	-16%	nt	nt	?	14µM*
c1ccc(-c2ccccc2)cc1	nt	nt	0%	4%	nt	nt
C[C@H]1[C@@H](OS(=O)(=O)O)C[C@@H]2C[C@H]([C@@H](O)c3cc(=O)[nH]c(=O)[nH]3)NC3=NC[C@H]1N32	10µM*	-8%	nt	nt	2.5µM*	i
O=c1[nH]c(O)c(C=NC2CCCCC2)c(=O)[nH]1	0%	0.63µM*	-3%	5%	5%	?
Cc1ccc2c(c1)C1C[N+](C)(CC(=O)Nc3ccccc3Cl)CCC1N2C(=O)c1ccccc1Cl (centres undefined)	5%	73%	nt	nt	32%	?
O=NN(CCO)CCO	nt	nt	-3%	1%	nt	nt
CCCCC(=O)N/N=C/c1c(O)n(CCc2ccccc2)c(=O)[nH]c1=O	?	20%	-10%	10µM*	?	i
